# This is a sample that favours compounds with a hit; in the whole collection about 0.97% have one here.
# NTR1 ag: agonists of human NTR1, primary screen, imaging, U2OS cells, beta-arrestin-GFP, high content; Neurotensin receptor type 1 (Homo sapiens), P30989; NTR1-U2OS beta-arrestin-GFP spot imaging, agonist mode; activation, % at 20 µM; 0.17% of 330,000 active; AID 493036, 2011;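 active = activation at or above 40% of the spot to cytoplasm intensity ratio, with at least 20 cells analyzed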;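 note: 0% = DMSO without peptide and 100% = 100 nM NTR1 peptide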
# TLR9-MyD88 inh: inhibitors of TLR9-MyD88 association in cells, primary screen, cell-based, CHO, BLA complementation, fluorescence. Toll-like receptor 9 (Homo sapiens) + Myeloid differentiation primary response protein …. inhibition, % at 4.98 µM. CCF4 FRET ratio. 0.21% of 340,000 active;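 active = inhibition above the mean over all tested compounds plus 3 SD, cut at about 21% in these data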;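 note: 0% = DMSO only wells and 100% = clavulanate BLA inhibitor control wells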
# Beta2AR agonist: beta2AR agonists driving receptor internalization, primary screen, cell-based, FAP fluorogen, flow cytometry | Beta-2 adrenergic receptor (Homo sapiens), P07550 | Am2.2-beta2AR cells | 0.43% of 340,000 active | response, % (no concentration beside the values) | AID 504454, 2011;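 active = response above a set limit, near 3 SD of response in nonfluorescent compounds, cut at about 42% in these data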
# Target sequence (P07550 whole entry, looked up): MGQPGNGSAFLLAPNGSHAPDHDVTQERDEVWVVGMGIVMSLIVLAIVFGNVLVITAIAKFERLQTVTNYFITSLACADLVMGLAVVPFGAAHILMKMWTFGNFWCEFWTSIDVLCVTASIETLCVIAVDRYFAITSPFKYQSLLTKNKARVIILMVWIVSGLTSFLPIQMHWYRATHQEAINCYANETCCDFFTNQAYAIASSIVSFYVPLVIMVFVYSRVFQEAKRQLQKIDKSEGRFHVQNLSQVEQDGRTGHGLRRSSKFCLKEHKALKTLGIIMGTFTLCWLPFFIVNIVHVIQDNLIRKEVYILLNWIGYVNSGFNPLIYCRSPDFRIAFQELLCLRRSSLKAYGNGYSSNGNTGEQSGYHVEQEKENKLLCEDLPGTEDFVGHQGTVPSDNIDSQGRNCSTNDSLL
# TLR4 MyD88 comp: inhibitors of TLR4-MyD88 association in cells, primary screen, cell-based, HeLa CL3-4, BLA complementation, FRET ratio; Toll-like receptor 4 (Homo sapiens) + Myeloid differentiation primary response protein …; HeLa CL3-4 TLR4/MyD88 BLA complementation; inhibition, % at 8.4 µM; 0.18% of 200,000 active; AID 861, 2007; in the data active = inhibition above about 25%;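 note: 0% = vehicle and 100% = reference inhibitor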
# NOD2 RIPK2 PPI: NOD2-RIPK2 binding disruptors in cells, primary screen, fluorescence, CHO cells, BLA complementation | Receptor-interacting serine/threonine-protein kinase 2 (Homo sapiens), O43353 | CCF4 ratio | inhibition, % at 4.98 µM | 0.38% of 360,000 active; in the data active = inhibition above about 21%;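 note: 0% = vehicle only and 100% = reference blocker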
# Bfl-1 A1 inh: caspase 3/7 activation in MEF A1-2A-BIM cells, primary screen, A1 inhibitor project, cell-based, luminescence, HTS; Caspase-Glo 3/7 luminescence, 3 h; percent of clofoctol response, vehicle zero; caspase activation, % (no concentration beside the values); 0.066% of 330,000 active; AID 2462, 2010;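 active = over half of replicate activation scores above 10%, or exactly half above 10 with the replicate mean above 10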
# Beta2AR ag CP1: beta2AR agonists via receptor internalization, confirmation, cell-based, FAP fluorogen, flow cytometry, single point, cherry pick 1. shares compounds with Beta2AR agonist. Am2.2-beta2AR cells, FAP surface receptor; active compounds read low. percent response (surface receptor), % at 10 µM. 25% of 1,100 active;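 active = surface receptor percent response at or below 58%, roughly 3 SD from nonfluorescent compounds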
# B2AR FAP counter: flagged in Am2.2 fluorescence counterscreen for beta-2AR agonists; shares compounds with Beta2AR agonist; Am2.2 cells, FAP fluorogen flow cytometry; active compounds read low; calls only at 10 µM; 1,100 tested, under 10 active; AID 588765;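 active = percent response below a set limit in fluorescence channel 1 and below 50% in channel 8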
# Numbers without * were called inactive; i = inactive; ? = inconclusive; nt = no result given; + = active, no number.
SMILES,NTR1 ag,TLR9-MyD88 inh,Beta2AR agonist,TLR4 MyD88 comp,NOD2 RIPK2 PPI,Bfl-1 A1 inh,Beta2AR ag CP1,B2AR FAP counter
O=C(c1ccc(OC2CCN(Cc3cccc(OCCO)c3)CC2)cc1)N1CCCC1,3.4,-1.8,2.1,nt,4.5,0.7,111.1,i
CCCNC(=O)c1ccc2c(=O)n3c(-c4ccc(C)cc4)csc3nc2c1,-0.4,-5.0,-11.1,nt,-0.3,-1.3,nt,nt
NC(=O)CC(NC(=O)Cc1ccc(Cl)cc1)c1ccc(NC2CCCCCCC2)c([N+](=O)[O-])c1 (stereo not given),0.1,-4.3,0.5,nt,5.5,1.4,nt,nt
Cc1ccccc1C(=O)N1CCC(C(=O)N2CCN(c3ncccn3)CC2)CC1,-0.6,-9.9,-2.3,nt,-5.0,-0.2,nt,nt
O=C(Nc1ccc(Nc2ccccc2)cc1)C1CC1,-0.2,-2.1,4.0,3.2,-5.4,-0.2,nt,nt
O=C(Nc1nncs1)c1ccc(Br)c(S(=O)(=O)N2CCCC2)c1,1.4,-3.2,4.2,-14.0,3.0,0.3,nt,nt
O=C(c1ccc(OC2CCN(Cc3ccccc3C(F)(F)F)CC2)cc1)N1CCCCC1,8.9,-3.8,1.0,nt,-0.9,-0.2,103.7,i
CC(NCCc1ccc(O)cc1)C(O)c1ccc(O)cc1 (stereo not given),4.9,5.7,-5.3,-3.2,-5.7,-0.3,90.7,i
O=C(c1ccc(Cn2c(=O)[nH]c3ccccc3c2=O)cc1)N1CCN(c2ccc(F)cc2)CC1,0.5,-0.5,-2.8,4.4,4.3,0.4,nt,nt
COc1ccc(-c2n[nH]c(C)c2-c2cc(OC)ccc2O)cc1,1.9,6.1,5.8,9.2,-1.4,-3.4,nt,nt
COc1ccc(C(=O)Nc2ccc(Cl)cc2C(=O)N2CCOCC2)cc1,1.2,-0.3,-5.2,nt,-5.9,0.2,nt,nt
Cc1cc[n+](CC(=O)c2ccc(NC(=O)c3ccccc3)cc2)cc1,0.4,-3.0,5.6,-11.3,-5.0,0.6,nt,nt
Cn1nnnc1Sc1ncnc2scc(-c3ccc(Br)cc3)c12,10.4,7.2,67.8*,nt,7.1,-0.1,32.4*,i
CCOc1ccc(N(C)S(=O)(=O)c2ccc(C)c(C(=O)Nc3nnc(C4CC4)s3)c2)cc1,-1.0,0.6,-1.1,nt,-6.6,0.7,nt,nt
COc1cccc(OC)c1OCC(O)CN1CCN(c2ccccc2)CC1 (stereo not given),-0.7,-3.6,48.1*,2.0,0.0,0.0,126.2,i
CCOC(=O)CC1=C(C(=O)OCC)C(c2cccnc2)C(C#N)=C(N)O1 (stereo not given),1.0,2.5,-2.6,-1.1,-4.9,0.2,nt,nt
C=CCn1c(SCC(=O)Nc2ccc(-c3nc4ccc(C)cc4s3)cc2)nnc1-c1ccncc1,6.3,9.7,57.5*,-5.2,1.1,0.4,104.0,i
Cc1cccc(Nc2n[nH]c(C)c2[N+](=O)[O-])c1,0.5,-10.5,64.0*,17.6,-8.3,-0.5,114.3,i
COC(=O)N1CCCCC1c1cc(C(=O)Nc2ccc3c(c2)OCO3)no1 (stereo not given),nt,nt,nt,nt,1.8,nt,nt,nt
COc1cccc(/C=N/Nc2ccc([N+](=O)[O-])cc2)c1O,4.7,17.3,16.7,nt,15.4,-4.3,nt,nt
C/C(=N\NC(=O)c1ccc(N2CCCC2=O)cc1)c1ccccc1,-0.9,-9.7,-18.4,nt,-6.2,-0.2,nt,nt
Cc1cc(N2CCN(C(=O)c3ccco3)CC2)n2nc(-c3cccc(Cl)c3)cc2n1,9.6,5.8,42.3*,-9.5,-9.1,-0.1,108.6,i
CN(Cc1cn(C)nc1-c1ccccc1F)C1CCOC1 (stereo not given),-0.2,-4.5,-9.0,3.1,-1.4,1.1,nt,nt
NC(=O)CC(NC(=O)Cc1ccc(Cl)cc1)c1ccc(NCCCN2CCCC2=O)c([N+](=O)[O-])c1 (stereo not given),-0.2,-1.0,26.4,nt,-7.5,?,66.0,i
COc1ccccc1C(=O)OCC(=O)Nc1ccccc1OC(F)F,1.0,-3.5,7.3,nt,1.8,0.0,nt,nt
SMILES,NTR1 ag,TLR9-MyD88 inh,Beta2AR agonist,TLR4 MyD88 comp,NOD2 RIPK2 PPI,Bfl-1 A1 inh,Beta2AR ag CP1,B2AR FAP counter
CN(Cc1nc2ccc(Cl)cc2[nH]1)Cc1nc(-c2cnccn2)no1,0.8,10.7,-2.8,-19.8,3.3,0.4,nt,nt
Cc1nc(NC(=O)CSc2nnc(-c3ccccc3)c(-c3ccccc3)n2)c(Cl)cc1Cl,8.4,-3.1,47.6*,6.2,-2.3,-0.5,73.3,i
NC(=O)OCC(COC(N)=O)c1ccccc1,0.6,2.8,4.8,-7.8,4.6,-0.6,nt,nt
COc1ccc(-n2c(Cc3cc(=O)[nH]c(=O)[nH]3)nnc2SCC(=O)NC2CCCC2)cc1,5.1,6.0,51.7*,0.1,-10.4,0.2,88.0,i
CN(CCCN1CCOCC1)C(=O)c1cc(COc2cccc(C(F)(F)F)c2)on1,-0.2,-14.6,51.9*,nt,-6.3,-0.3,83.6,i
CSc1ccccc1NC(=S)Nc1cc(C)cc(C)c1,-0.4,-1.4,-2.4,-7.5,-6.4,-0.6,nt,nt
Cc1cc(S(=O)(=O)N2CCOCC2)ccc1OCC(=O)Nc1ccc(Br)cc1F,-1.9,-8.1,0.8,nt,8.8,-1.1,108.2,i
C[C@H](CO)N1C[C@H](C)[C@H](CN(C)C(=O)Cc2cccnc2)Oc2ncc(Br)cc2C1=O,nt,1.1,nt,nt,1.8,nt,nt,nt
CCC(=O)N1C(Cc2ccccc2)COC1(C)C (stereo not given),2.7,6.6,-0.6,-11.1,-5.3,0.5,104.8,i
CCC(C)(C)c1ccc(OCCCC[n+]2cccc(C)c2C)c(C(C)(C)CC)c1,12.1,0.3,55.5*,nt,-5.2,0.3,88.2,i
CCOC(=O)c1ccc(NC(=O)C2CCN(S(=O)(=O)c3ccccc3)CC2)cc1,0.6,-23.0,15.6,-21.9,3.9,-0.1,nt,nt
CC(C)c1nc2oc3c(N(C)CCO)ncnc3c2c2c1CCC2,2.5,-13.1,-9.7,nt,2.0,-0.8,148.5,i
CC(C)(C)c1ccc(OCC(=O)Nc2ccc(-c3nc4cccnc4o3)cc2)cc1,0.6,-1.8,109.6*,-9.2,-5.8,0.4,40.4*,i
Nc1cc(N)cc(-c2nc3ccccc3o2)c1,-2.9,7.4,43.0*,nt,16.6,-1.4,116.2,i

# Assay outcomes as filed in PubChem.
